According to PubChem BioAssay (NCATS):
Inconclusive results are not listed. A number with no mark means an inactive call. Active and inactive are the calls of the source. Calls come from the whole dose curve; as a rule, active = well fitted inhibition curve with a large enough effect; inconclusive = small, poorly fitted or top-dose-only effect; inactive = flat fitted curve, though single readings scatter.

What follows are compounds tested on MCC-26 (assay: qHTS assay to identify novel small-molecules to repurpose for Merkel cell carcinoma treatment (AID 1296009; note: nearly all actives have a fitted effect of over 60% in size)). Settings: MCC and control cell lines, CellTiter-Glo viability, 72 h; series mostly up to 46 µM; activity change, negative = cytotoxicity: at the top concentration.
Method in brief: (§1)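 Cells were treated for 72 hr at 37 degree celsius with compounds in 8- or 11-point dose response. Viability was read by CellTiter-Glo luminescence, normalized to no-cell (cytotoxicity) and DMSO controls.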
% is set by controls: 0 for no effect and ±100 for the full control effect; potency is the fitted concentration of half-maximal effect.

First: CCCC(C(=O)OCCN(CC)CC)(c1ccccc1)c1ccccc1
Second: CCN(CC)CCCN(c1ccccc1)C1Cc2ccccc2C1
The “activity change, negative = cytotoxicity” value of the first is lower: -29.2% for the first, 13.6% for the second.

Compared with `CCN(CC)CCOCCOC(=O)C1(c2ccccc2)CCCC1`, `CN(C(=O)CCCOc1ccc2[nH]c(=O)ccc2c1)C1CCCCC1` is lower in “activity change, negative = cytotoxicity” value: -1.56% for the first, -18.8% for the second.

Going from `OCCN1CCN(CCCN2c3ccccc3C=Cc3ccccc32)CC1` to `OCCN1CCN(CC/C=C2/c3ccccc3Sc3ccc(C(F)(F)F)cc32)CC1`, the “activity change, negative = cytotoxicity” value falls from -4.11% to -11.2%.

Compared with `CCCCNC(=O)NS(=O)(=O)c1ccc(C)cc1`, `CSc1ccc(C(=O)c2[nH]c(=O)[nH]c2C)cc1` is higher in “activity change, negative = cytotoxicity” value: -15.1% for the first, 9.84% for the second.

First: Fc1ccc(C(c2ccc(F)cc2)N2CCN(C/C=C/c3ccccc3)CC2)cc1
Second: O=C(CCCN1CCC(O)(c2cccc(C(F)(F)F)c2)CC1)c1ccc(F)cc1
The “activity change, negative = cytotoxicity” value of the first is lower: -5.04% for the first, 4.1% for the second.

Going from `CN(C)C(=O)Oc1ccc[n+](C)c1` to `COc1ccc(CN(CCN(C)C)c2ccccn2)cc1`, the “activity change, negative = cytotoxicity” value falls from 4.31% to -1.99%.

Compared with `CC1=NS(=O)(=O)c2cc(Cl)ccc2N1`, `C#CCN(C)CCCOc1ccc(Cl)cc1Cl` is lower in “activity change, negative = cytotoxicity” value: -0.483% for the first, -2.82% for the second.

Compared with `CN(C)CC[C@@H](c1ccc(Br)cc1)c1ccccn1`, `CN(C)CCN(Cc1cccs1)c1ccccn1` is higher in “activity change, negative = cytotoxicity” value: -2.8% for the first, 14.2% for the second.

Going from `CCn1nc(C(=O)O)c(=O)c2cc3c(cc21)OCO3` to `COc1ccc2c(c1OC)C(=O)O[C@@H]2[C@H]1c2c(cc3c(c2OC)OCO3)CCN1C`, the “activity change, negative = cytotoxicity” value falls from 12.5% to -15.2%.

Compared with `CCCN1C[C@H](CSC)C[C@@H]2c3cccc4[nH]cc(c34)C[C@H]21`, `CNCCCN1c2ccccc2CCc2ccccc21` is lower in “activity change, negative = cytotoxicity” value: 4.44% for the first, -14.6% for the second.

Going from `Nc1nc(N)c2nc(-c3ccccc3)c(N)nc2n1` to `NC1=NCC2c3ccccc3Cc3ccccc3N12` (centres undefined), the “activity change, negative = cytotoxicity” value rises from -9.8% to 2.37%.

First: CCc1cccc(N(C)C(N)=Nc2cccc3ccccc23)c1
Second: c1cc(CN2CCCCC2)cc(OCCCNc2nc3ccccc3s2)c1
The “activity change, negative = cytotoxicity” value of the first is lower: -16.9% for the first, -9.88% for the second.

First: CN(C)CCCN1c2ccccc2Sc2ccc(C(F)(F)F)cc21
Second: C[C@]12CC[C@@H]3c4ccc(O)cc4C[C@@H](CCCCCCCCCS(=O)CCCC(F)(F)C(F)(F)F)[C@H]3[C@@H]1CC[C@@H]2O (some centres undefined)
The “activity change, negative = cytotoxicity” value of the first is lower: -18% for the first, -16.5% for the second.

Going from `COCCOC(=O)C1=C(C)NC(C)=C(C(=O)OC(C)C)C1c1cccc([N+](=O)[O-])c1` (centres undefined) to `CCOC(=O)C1=C(C)NC(C)=C(C(=O)OC)C1c1cccc(Cl)c1Cl` (centres undefined), the “activity change, negative = cytotoxicity” value rises from -6.41% to 9.13%.

First: Cc1cccc(C)c1NC(=O)C(C)N (centres undefined)
Second: CC(C)NCC(O)c1cc(O)cc(O)c1 (centres undefined)
The “activity change, negative = cytotoxicity” value of the first is higher: 0.387% for the first, -1.95% for the second.

First: COCCc1ccc(OCC(O)CNC(C)C)cc1 (centres undefined)
Second: CCCCNc1c(C(=O)OCC)c(C)nc2c1cnn2CC
The “activity change, negative = cytotoxicity” value of the first is higher: 1.18% for the first, -13.9% for the second.

For `CC(=O)[C@@]1(O)CC[C@H]2[C@@H]3CCC4=CC(=O)CC[C@]4(C)[C@H]3CC[C@@]21C`, the “activity change, negative = cytotoxicity” value was -5.37%.

`CN1CCN(CC(=O)N2c3ccccc3C(=O)Nc3cccnc32)CC1` gave an activity change, negative = cytotoxicity of 1.14% [at 4.84 µM].

These compounds were tested on MKL-1 in the same assay as above. Settings: MCC and control cell lines, CellTiter-Glo viability, 72 h; series mostly up to 46 µM; activity change, negative = cytotoxicity: at the top concentration.
Method in brief: as §1

Going from `CCN(CC)CCOCCOC(=O)C1(c2ccccc2)CCCC1` to `CCN(CC)CCCN(c1ccccc1)C1Cc2ccccc2C1`, the “activity change, negative = cytotoxicity” value falls from -4.96% to -16.8%.

Compared with `CCCCNC(=O)NS(=O)(=O)c1ccc(C)cc1`, `CSc1ccc(C(=O)c2[nH]c(=O)[nH]c2C)cc1` is higher in “activity change, negative = cytotoxicity” value: -4.81% for the first, 2.83% for the second.

Compared with `Fc1ccc(C(c2ccc(F)cc2)N2CCN(C/C=C/c3ccccc3)CC2)cc1`, `O=C(CCCN1CCC(O)(c2cccc(C(F)(F)F)c2)CC1)c1ccc(F)cc1` is higher in “activity change, negative = cytotoxicity” value: -17.8% for the first, -1.12% for the second.

Compared with `CN(C)C(=O)Oc1ccc[n+](C)c1`, `COc1ccc(CN(CCN(C)C)c2ccccn2)cc1` is lower in “activity change, negative = cytotoxicity” value: 2.99% for the first, 2.43% for the second.

Compared with `CC1=NS(=O)(=O)c2cc(Cl)ccc2N1`, `C#CCN(C)CCCOc1ccc(Cl)cc1Cl` is higher in “activity change, negative = cytotoxicity” value: 4.85% for the first, 6.66% for the second.

Compared with `CN(C(=O)CCCOc1ccc2[nH]c(=O)ccc2c1)C1CCCCC1`, `c1cc(CN2CCCCC2)cc(OCCCNc2nc3ccccc3s2)c1` is higher in “activity change, negative = cytotoxicity” value: -13.5% for the first, -12.3% for the second.

First: NC1=NCC2c3ccccc3Cc3ccccc3N12 (centres undefined)
Second: CN(C)CCN(Cc1cccs1)c1ccccn1
The “activity change, negative = cytotoxicity” value of the first is higher: 11% for the first, 6.25% for the second.

Compared with `CC(C)NCC(O)c1cc(O)cc(O)c1` (centres undefined), `COCCc1ccc(OCC(O)CNC(C)C)cc1` (centres undefined) is higher in “activity change, negative = cytotoxicity” value: -4.73% for the first, -0.155% for the second.

Going from `C[C@]12CC[C@@H]3c4ccc(O)cc4C[C@@H](CCCCCCCCCS(=O)CCCC(F)(F)C(F)(F)F)[C@H]3[C@@H]1CC[C@@H]2O` (some centres undefined) to `CCOC(=O)C1=C(C)NC(C)=C(C(=O)OC)C1c1cccc(Cl)c1Cl` (centres undefined), the “activity change, negative = cytotoxicity” value rises from -16.4% to 3.73%.

Each compound was assayed on MKL-2 in the same assay as above. Settings: MCC and control cell lines, CellTiter-Glo viability, 72 h; series mostly up to 46 µM; activity change, negative = cytotoxicity: at the top concentration.
Method in brief: as §1

Compared with `CCN(CC)CCOCCOC(=O)C1(c2ccccc2)CCCC1`, `CN(C(=O)CCCOc1ccc2[nH]c(=O)ccc2c1)C1CCCCC1` is lower in “activity change, negative = cytotoxicity” value: -1.43% for the first, -5.81% for the second.

First: OCCN1CCN(CCCN2c3ccccc3C=Cc3ccccc32)CC1
Second: NC1=NCC2c3ccccc3Cc3ccccc3N12 (centres undefined)
The “activity change, negative = cytotoxicity” value of the first is higher: -5.37% for the first, -24.3% for the second.

Compared with `CCCCNC(=O)NS(=O)(=O)c1ccc(C)cc1`, `CSc1ccc(C(=O)c2[nH]c(=O)[nH]c2C)cc1` is higher in “activity change, negative = cytotoxicity” value: 2.37% for the first, 17.3% for the second.

First: CN(C)C(=O)Oc1ccc[n+](C)c1
Second: COc1ccc(CN(CCN(C)C)c2ccccn2)cc1
The “activity change, negative = cytotoxicity” value of the first is lower: 0.0553% for the first, 0.506% for the second.

First: CC1=NS(=O)(=O)c2cc(Cl)ccc2N1
Second: C#CCN(C)CCCOc1ccc(Cl)cc1Cl
The “activity change, negative = cytotoxicity” value of the first is lower: 1.99% for the first, 12.5% for the second.

Going from `CN(C)CC[C@@H](c1ccc(Br)cc1)c1ccccn1` to `CN(C)CCN(Cc1cccs1)c1ccccn1`, the “activity change, negative = cytotoxicity” value rises from -4.1% to 20.8%.

Going from `CCn1nc(C(=O)O)c(=O)c2cc3c(cc21)OCO3` to `COc1ccc2c(c1OC)C(=O)O[C@@H]2[C@H]1c2c(cc3c(c2OC)OCO3)CCN1C`, the “activity change, negative = cytotoxicity” value falls from 4.52% to -6.13%.

Compared with `CCCN1C[C@H](CSC)C[C@@H]2c3cccc4[nH]cc(c34)C[C@H]21`, `CCOC(=O)C1=C(C)NC(C)=C(C(=O)OC)C1c1cccc(Cl)c1Cl` (centres undefined) is lower in “activity change, negative = cytotoxicity” value: 7.53% for the first, -26.4% for the second.

First: Cc1cccc(C)c1NC(=O)C(C)N (centres undefined)
Second: COCCc1ccc(OCC(O)CNC(C)C)cc1 (centres undefined)
The “activity change, negative = cytotoxicity” value of the first is lower: 13.4% for the first, 15.1% for the second.

Compared with `CC(=O)[C@@]1(O)CC[C@H]2[C@@H]3CCC4=CC(=O)CC[C@]4(C)[C@H]3CC[C@@]21C`, `CCCCNc1c(C(=O)OCC)c(C)nc2c1cnn2CC` is lower in “activity change, negative = cytotoxicity” value: 22.1% for the first, -18.9% for the second.

Work on `CN1CCN(CC(=O)N2c3ccccc3C(=O)Nc3cccnc32)CC1` yielded an activity change, negative = cytotoxicity of 15.9% [at 4.84 µM].

`CN(C)CCCN1c2ccccc2Sc2ccc(C(F)(F)F)cc21` was tested, and the Potency was 13.3 µM (active).
